Values joined by “and” are separate entries in the source; they are usually repeats but may differ in a detail not shown here. Equal entries are not always repeated. Records with an inconclusive call do not appear. Active and inactive are the calls of the source. Calls come from the whole dose curve; as a rule, active = well fitted activation curve with a large enough effect in the repeat runs; inconclusive = weak or mixed curves; inactive = no such curve, though single readings can be large or run the other way.
Molecular target: Nuclear receptor subfamily 1 group I member 2 (Rattus norvegicus) (UniProt Q9R1A7)
Assay: Rat pregnane X receptor (rPXR) activation by small molecules, qHTS assay (AID 1346983); note: nearly all actives have a fitted effect of over 20% in size
Details: rPXR luciferase reporter cells, One-Glo luminescence, 24 h; max activation: active compounds read high
From the text: National Center for Advancing Translational Sciences [NCATS] NIH Chemical Genomics Center [NCGC] U.S. Environmental Protection Agency [EPA] National Institutes of Environmental Health Sciences [NIEHS] National Toxicology Program [NTP] Assay overview: The Pregnane X receptor (PXR), a ligand activated nuclear receptor plays a critical role in the regulation of genes involved in drug metabolism and transporters. PXR binds xenobiotics and when compounds interact with PXR produces enhanced expression of CYP3A genes. In humans PXR activation and CYP3A4 induction can be problematic due to their interactions with co-medicated drugs and decrease their efficacy or increase their own metabolism. However, there are known species-specific differences with regard to PXR activation that should be taken into account when animal PXR data are extrapolated to humans. A cell based rat PXR (rPXR) assay (developed by Puracyp, Inc., CA) was used to assess the activation of rPXR.
Assay Protocol Summary: rPXR cells were dispensed at 2,000 per well in 5uL of assay medium into white, solid-bottom 1536-well plates using a Multidrop Combi dispenser (Thermo Scientific). The assay plates were incubated at 37 C for 5hr before transferring 23 nL of test compounds dissolved in DMSO and positive control via Pintool station (Wako). The assay plates were incubated at 37 C for 24 hr. Then 5ul One-Glo assay reagent (Promega) was added to each plate by a Flying Reagent Dispenser (FRD, Aurora Discovery) and following 30 min incubation at room temperature, luciferase activity was quantified on a ViewLux plate reader (Perkin Elmer).
% is set by controls: 0 for no effect and ±100 for the full control effect; potency is the fitted concentration of half-maximal effect.

Sequence of Nuclear receptor subfamily 1 group I member 2 (Rattus norvegicus) (Q9R1A7 whole entry, looked up): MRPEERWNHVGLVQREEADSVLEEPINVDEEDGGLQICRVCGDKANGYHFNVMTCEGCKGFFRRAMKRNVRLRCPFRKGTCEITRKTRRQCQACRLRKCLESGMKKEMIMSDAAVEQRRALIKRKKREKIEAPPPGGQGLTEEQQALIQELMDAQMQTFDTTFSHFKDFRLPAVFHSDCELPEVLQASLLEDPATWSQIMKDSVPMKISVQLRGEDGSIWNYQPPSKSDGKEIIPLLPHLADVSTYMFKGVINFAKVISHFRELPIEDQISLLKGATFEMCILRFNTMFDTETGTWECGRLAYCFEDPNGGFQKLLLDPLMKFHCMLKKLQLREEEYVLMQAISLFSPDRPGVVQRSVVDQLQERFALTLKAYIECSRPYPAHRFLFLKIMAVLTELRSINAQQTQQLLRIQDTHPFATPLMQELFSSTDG

SMILES | max activation | Potency
CCN(CC)CCC(=O)N1c2ccccc2Sc2ccc(Cl)cc21 | 3.32% (inactive) | –
CC(C)N=c1cc2n(-c3ccc(Cl)cc3)c3ccccc3nc-2cc1Nc1ccc(Cl)cc1 | -3.58% (inactive) | –
CN1[C@@H]2CC[C@H]1CC(OC(c1ccccc1)c1ccccc1)C2 (stereo not given in full) | -1.01% (inactive) and 0.643% (inactive) and -2.69% (inactive) | –
COc1cc2c(cc1OC)CC(=O)N(CCCN(C)C[C@H]1Cc3cc(OC)c(OC)cc31)CC2 | -0.416% (inactive) | –
C=CCNC1=C2C[C@@H](C)C[C@H](OC)[C@H](O)[C@@H](C)/C=C(\C)[C@H](OC(N)=O)[C@@H](OC)/C=C\C=C(/C)C(=O)NC(=CC1=O)C2=O | -14.2% (inactive) | –
Cc1cc(C)c(NC(=O)C[C@H](CC(=O)O)c2cccc3ccccc23)c(C(=O)N2CCC3(CCCC3)CC2)c1 | 1.3% (inactive) | –
CC(C)(C)C(=O)OCOC(=O)[C@@H]1N2C(=O)[C@@H](N=CN3CCCCCC3)[C@H]2SC1(C)C | -0.301% (inactive) | –
COc1ccc(C[C@H](C)NC[C@@H](O)c2ccc(O)c(NC=O)c2)cc1 | -1.02% (inactive) | –
CCCCCc1ccc(C)cc1O | 4.82% (inactive) | –
CCC(Oc1ccccc1)C(=O)N[C@@H]1C(=O)N2[C@@H]1SC(C)(C)[C@@H]2C(=O)O (stereo not given in full) | -1.86% (inactive) | –
Cc1ncc(C[n+]2csc(CCOP(=O)(O)OP(=O)(O)O)c2C)c(N)n1 | -0.276% (inactive) | –
[O]=[Bi][O]C(=O)[O][Bi]=[O] | -3.15% (inactive) | –
CN1CCC(OC(=O)C(Oc2ccc(Cl)cc2)Oc2ccc(Cl)cc2)CC1 | -4.17% (inactive) | –
CO[C@@H]1[C@@H](O[C@@H]2O[C@H](C)[C@@H](O[C@H]3C[C@@](C)(O)[C@@H](O)[C@H](C)O3)[C@H](N(C)C)[C@H]2O)[C@@H](CC=O)C[C@@H](C)[C@@H](O[C@@H]2CC[C@H](N(C)C)[C@@H](C)O2)/C=C/C=C/C[C@@H](C)OC(=O)C[C@H]1O | -4.61% (inactive) | –
CC1(C)S[C@@H]2[C@H](NC(=O)C(C(=O)O)c3ccsc3)C(=O)N2[C@H]1C(=O)O (stereo not given in full) | -6.29% (inactive) | –
Cc1ccccc1 | -3.48% (inactive) | –
N#CC(c1ccc(Cl)cc1)c1c(Cl)cc(-n2ncc(=O)[nH]c2=O)cc1Cl (stereo not given) | 12.6% (inactive) | –
CC(C)(C)c1ccc(CN2CCN(C(c3ccccc3)c3ccc(Cl)cc3)CC2)cc1 (stereo not given) | 10.7% (inactive) | –
O=C(O)CN(CC(=O)O)CC1=CC2C(=CC1=O)Oc1cc(O)c(CN(CC(=O)O)CC(=O)O)cc1C21OC(=O)c2ccccc21 (stereo not given) | 0.33% (inactive) | –
C=Cc1c(C)c2cc3nc(cc4[nH]c(cc5nc(cc1[nH]2)C(C)=C5CCC(=O)OC)c(CCC(=O)O)c4C)[C@@]1(C)C3=CC=C(C(=O)OC)[C@H]1C(=O)OC | -3.53% (inactive) | –

SMILES | max activation | Potency
CC(=O)OCC(=O)[C@@]12OC3(CCCC3)O[C@@H]1C[C@H]1[C@@H]3CCC4=CC(=O)C=C[C@]4(C)[C@@]3(F)[C@@H](O)C[C@@]12C | – | 25.1 µM (active)
CNC(=O)c1c(I)c(C(=O)NCC(=O)Nc2c(I)c(C(=O)O)c(I)c(C(=O)NCCO)c2I)c(I)c(N(C)C(C)=O)c1I | -3.62% (inactive) | –
CCOC(=O)[C@H](CS)NCCN[C@@H](CS)C(=O)OCC | -0.64% (inactive) | –
CCCCCCCCCCCCCC[n+]1ccc(C)cc1 | -19.6% (inactive) | –
CC(=O)N=c1sc(S(N)(=O)=O)nn1C | -1.62% (inactive) | –
NS(=O)(=O)c1cc2c(cc1Cl)NC(Cc1ccccc1)NS2(=O)=O (stereo not given) | -1.36% (inactive) | –
O=C(O)C1=C(CSc2nnnn2CS(=O)(=O)O)CS[C@@H]2[C@H](NC(=O)[C@H](O)c3ccccc3)C(=O)N12 | -0.182% (inactive) | –
COc1ccc(C2(C#N)CCC(C(=O)O)CC2)cc1OC1CCCC1 (stereo not given) | -0.133% (inactive) | –
CO[C@@H]1[C@@H](O[C@@H]2O[C@H](C)[C@@H](O[C@H]3C[C@@](C)(O)[C@@H](OC(=O)CC(C)C)[C@H](C)O3)[C@H](N(C)C)[C@H]2O)[C@@H](CC=O)C[C@@H](C)C(=O)/C=C/C2OC2C[C@@H](C)OC(=O)C[C@H]1OC(C)=O (stereo not given in full) | -11.7% (inactive) | –
COc1ccc2c(c1)N(C[C@H](C)CN(C)C)c1ccccc1S2 | -5.19% (inactive) | –
CC(C)C(=O)OCC(=O)[C@@]12O[C@H](C3CCCCC3)O[C@@H]1C[C@H]1[C@@H]3CCC4=CC(=O)C=C[C@]4(C)[C@H]3[C@@H](O)C[C@@]12C | – | 7.94 µM (active)
O=C(CCCCCCCCCCCCC1CCCC1)Nc1ccc(S(=O)(=O)c2ccc(NC(=O)CCCCCCCCCCCCC3CCCC3)cc2)cc1 | -2.51% (inactive) | –
CCCOc1ccc2nc(NC(=O)OC)sc2c1 | – | 2.51 µM (active)
Cc1cccc(C)c1NC(=O)NC1=CCCN1C | -2.14% (inactive) | –
CC1=C[C@H](O)CC(C)(C)[C@H]1/C=C/C(C)=C/C=C/C(C)=C/C=C/C=C(C)/C=C/C=C(C)/C=C/C1=C(C)C[C@@H](O)CC1(C)C | 0.35% (inactive) | –
O=C(O)c1cc(O)c2c(c1)[O][Bi][O]2 | -0.194% (inactive) | –
CO/N=C(\C(=O)N[C@@H]1C(=O)N2C(C(=O)O)=C(CSC(=O)c3ccco3)CS[C@H]12)c1csc(N)n1 | -5.54% (inactive) | –
O=C(CCCN1CCC(C(=O)c2ccc(F)cc2)CC1)c1ccc(F)cc1 | 4% (inactive) | –
CC1=C(/C=C/C(C)=C/C=C/C(C)=C/C(=O)Oc2c(C)c(C)c3c(c2C)CC[C@@](C)(CCC[C@H](C)CCC[C@H](C)CCCC(C)C)O3)C(C)(C)CCC1 | -1.27% (inactive) | –
Cn1c(O)c(N=NC(N)=S)c2ccccc21 | 1.06% (inactive) | –
